Shown are actives, neighbours in structure and some others; about 2.6% of the full set was active somewhere.
Mcl1 Bid PPI: Mcl-1/Bid interaction inhibition. TR-FRET Mcl-1/Bid-Dy647 peptide binding, 1536-well. inhibition, % at 21.7 µM. 0.97% of 220,000 active;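 active = compounds that cut the binding signal by more than half at the single screening dose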;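 note: His-tagged Mcl-1 with europium anti-His antibody binding Bid BH3 peptide; 0% = Mcl-1 plus peptide wells and 100% = peptide-only wells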
Target sequence (Q07820 whole entry, looked up): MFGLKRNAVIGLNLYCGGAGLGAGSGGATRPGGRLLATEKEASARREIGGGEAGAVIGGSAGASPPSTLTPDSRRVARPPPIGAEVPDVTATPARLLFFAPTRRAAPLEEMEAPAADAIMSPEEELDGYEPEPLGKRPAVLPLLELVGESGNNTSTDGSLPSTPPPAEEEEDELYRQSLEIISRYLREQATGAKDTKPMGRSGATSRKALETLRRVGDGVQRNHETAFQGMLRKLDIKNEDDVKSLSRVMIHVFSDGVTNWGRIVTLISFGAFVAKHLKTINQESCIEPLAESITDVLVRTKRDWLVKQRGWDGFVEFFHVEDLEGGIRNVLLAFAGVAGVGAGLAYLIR
Mcl1 Noxa PPI: Mcl-1/Noxa interaction inhibition; TR-FRET Mcl-1/Noxa peptide binding, 2 h; inhibition, % at 21.7 µM; 1.5% of 220,000 active; AID 1022;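 active = compounds that cut the protein-peptide binding signal by more than 50% relative to plate controls in a single-dose test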;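 note: His-tagged Mcl-1 with rhodamine Noxa BH3 peptide and terbium anti-His antibody; 0% = Mcl-1 plus Noxa peptide wells and 100% = peptide-only wells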
Bim-Mcl-1: human Bim-Mcl-1 interaction inhibition; inhibition, % at 10 µM; Q07820; 0.1% of 190,000 active; Bead-based flow cytometry, Bim peptide-Mcl-1 binding; AID 1009; in the data active = inhibition above about 40%;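 note: 0% = no compound tracer wells and 100% = peptide blocker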
eIF4E-4G inh: eIF4E/eIF4G interaction inhibition in translation initiation | P63073+Q04637 | TR-FRET eIF4E-eIF4GI(517-606) binding, 2 h | inhibition, % at 21.7 µM | 0.37% of 220,000 active | AID 782;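 active = inhibition above about 30%, limit read from the data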;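 note: 0% = full FRET control wells and 100% = background wells lacking eIF4GI fragment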
14-3-3 Bad PPI: disrupts binding of bovine 14-3-3 zeta to phospho-Bad peptide; P63103; TR-FRET 14-3-3zeta/Dy647-pBad peptide displacement, 1 h; inhibition, % at 21.7 µM; 0.71% of 220,000 active;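 active = inhibition above about 70%, limit read from the data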;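 note: 0% = full 14-3-3 plus peptide FRET controls and 100% = background without 14-3-3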
MCL1-BIM inh: inhibitors of human MCL1 binding to BIM-BH3 peptide; Q07820; GST-MCL1 / FITC-Bim-BH3 fluorescence polarization; inhibition, % at 10.9 µM; 0.68% of 320,000 active;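 active = inhibition above the mean inhibition of all tested compounds plus 3 SD, set per campaign, cut at about 40% in these data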;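 note: 0% = DMSO wells and 100% = unlabeled Bim-BH3 peptide control; higher means more loss of mP so more displacement of Bim peptide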
BCLXL inh confirm: counter-screen for MCL1 inhibitors: confirmation of human Bcl-xL inhibitors. shares compounds with MCL1-BIM inh. GST-Bcl-xL / FITC-Bim BH3 peptide FP binding. inhibition, % at 10.9 µM. 54% of 1,700 active. AID 2166;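 active = inhibition above a cutoff equal to the mean inhibition of all tested compounds plus 3 SD, cut at about 30% in these data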;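 note: 0% = DMSO wells and 100% = unlabeled Bim BH3 control peptide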
Target sequence (Q07817 whole entry, looked up): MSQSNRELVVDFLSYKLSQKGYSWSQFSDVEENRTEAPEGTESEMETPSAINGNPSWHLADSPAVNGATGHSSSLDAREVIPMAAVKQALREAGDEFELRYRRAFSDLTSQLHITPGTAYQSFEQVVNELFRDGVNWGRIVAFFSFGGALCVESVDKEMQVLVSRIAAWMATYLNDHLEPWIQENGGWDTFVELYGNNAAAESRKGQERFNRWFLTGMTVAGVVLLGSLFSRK
MCL1 BIM confirm: MCL1-BIM-BH3 interaction inhibition, confirmation; shares compounds with MCL1-BIM inh; GST-MCL1 / FITC-Bim-BH3 fluorescence polarization; inhibition, % at 10.9 µM; 61% of 1,700 active; AID 2168;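 active = inhibition above the average of all tested compounds plus 3 SD, cut at about 40% in these data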;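 note: 0% = DMSO wells and 100% = unlabeled Bim-BH3 control peptide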
* = called active by the depositor.

`C=C1CCN([C@@H](CC(C)C)C(=O)NCc2ccco2)S(=O)(=O)c2ccccc21` gave MCL1-BIM inh -1.
Screening CCc1ccc(N2CC(C(=O)OCc3nc4ccsc4c(=O)[nH]3)CC2=O)cc1 (configuration not stated) returned MCL1-BIM inh 41*, BCLXL inh confirm 33* and MCL1 BIM confirm 49*.
Screening O=C1OC(Nc2cc(Br)cc3cccnc23)c2ccccc21 (configuration not stated) returned Mcl1 Bid PPI -41, Mcl1 Noxa PPI 11, Bim-Mcl-1 -4, eIF4E-4G inh 1, 14-3-3 Bad PPI -2, MCL1-BIM inh 90*, BCLXL inh confirm 56* and MCL1 BIM confirm 68*.
Screening COc1ccc(CCNc2nc(-c3ccncc3)cs2)cc1OC returned Mcl1 Bid PPI -11, Mcl1 Noxa PPI 0, eIF4E-4G inh -7, 14-3-3 Bad PPI 1 and MCL1-BIM inh -1.
`O=C(c1cc2ccccn2n1)N1CCCC1` gave Mcl1 Bid PPI -18, Mcl1 Noxa PPI 14, Bim-Mcl-1 -2, eIF4E-4G inh 4 and 14-3-3 Bad PPI 2.
CC(=O)OCC1=C(C(=O)O)N2C(=O)C(NC(=O)c3ccc(COc4cccc(Cl)c4Cl)o3)C2SC1 (configuration not stated) was read as Mcl1 Bid PPI -5, Mcl1 Noxa PPI 48, Bim-Mcl-1 -1, eIF4E-4G inh 28, 14-3-3 Bad PPI 22, MCL1-BIM inh 51*, BCLXL inh confirm 18 and MCL1 BIM confirm 66*.
For O=C(O)c1ccc(-c2ccc(/C=c3/sc4nc5ccccc5n4c3=O)o2)cc1Cl the results were MCL1-BIM inh 40*, BCLXL inh confirm -13 and MCL1 BIM confirm -21.
Screening CCC(=O)OCCNc1cc(Sc2nc3ccccc3s2)c2nonc2c1[N+](=O)[O-] returned Mcl1 Bid PPI -100, Mcl1 Noxa PPI 58*, Bim-Mcl-1 2, eIF4E-4G inh -16, 14-3-3 Bad PPI -4, MCL1-BIM inh 60*, BCLXL inh confirm 56* and MCL1 BIM confirm 72*.
Screening O=C1c2cccc3cc([N+](=O)[O-])cc(c23)C(=O)N1/N=C/c1ccc(O)cc1O returned Mcl1 Bid PPI 98*, Mcl1 Noxa PPI 90*, eIF4E-4G inh 13, 14-3-3 Bad PPI 97*, MCL1-BIM inh 61*, BCLXL inh confirm 27 and MCL1 BIM confirm 31.
CC(C)c1ccc(NC2CCCN(C(=O)C3=NN(C)C(=O)CC3)C2)cc1 (configuration not stated) was read as MCL1-BIM inh 4.
`Cc1ccc2[nH]c3c(c2c1)CN(C(=O)CN(C)CC1OCCO1)CC3` gave Mcl1 Bid PPI -38, Mcl1 Noxa PPI 0, Bim-Mcl-1 -8, eIF4E-4G inh 4, 14-3-3 Bad PPI -2, MCL1-BIM inh 61*, BCLXL inh confirm 9 and MCL1 BIM confirm 11.
For COCCNC(=O)/C(C#N)=c1\s/c(=C\c2ccccc2OC(F)F)c(=O)n1Cc1ccccc1 the results were Mcl1 Bid PPI -6, Mcl1 Noxa PPI -13, Bim-Mcl-1 -1, eIF4E-4G inh -3, 14-3-3 Bad PPI -4 and MCL1-BIM inh -7.
For Cc1cc(S(=O)(=O)ON2C(=O)c3ccccc3C2=O)ccc1F the results were MCL1-BIM inh 4.
N#CC1=C(N)C(C#N)(C#N)C(c2cccnc2)C2CC(c3ccccc3)CC=C12 (configuration not stated) was read as Mcl1 Bid PPI -19, Mcl1 Noxa PPI 7, Bim-Mcl-1 -3, eIF4E-4G inh -5, 14-3-3 Bad PPI -18, MCL1-BIM inh 135*, BCLXL inh confirm 11 and MCL1 BIM confirm 14.
For Cc1cccc(NC(=S)N(C)C)c1C the results were Mcl1 Bid PPI -24, Mcl1 Noxa PPI 0, eIF4E-4G inh -8, 14-3-3 Bad PPI -5 and MCL1-BIM inh 1.
`COCCCn1c(=O)c2sccc2n2c(CCCC(=O)NCc3ccc(OC)cc3)nnc12` gave MCL1-BIM inh -7.
CN1CCc2cccc3c2[C@H]1Cc1ccc(O)c(O)c1-3 was read as Mcl1 Bid PPI -65, Mcl1 Noxa PPI 88*, Bim-Mcl-1 7, eIF4E-4G inh 5, 14-3-3 Bad PPI 11, MCL1-BIM inh 56*, BCLXL inh confirm 42* and MCL1 BIM confirm 70*.
`Cc1cc(SCC(=O)N/N=C/c2ccc(O)c(O)c2)nc2ccccc12` gave MCL1-BIM inh 49*, BCLXL inh confirm 47* and MCL1 BIM confirm 74*.
For O=S(=O)([N-]c1nc2ccccc2nc1-[n+]1ccc(-c2ccncc2)cc1)c1ccccc1 the results were Mcl1 Bid PPI -19, Mcl1 Noxa PPI 21, Bim-Mcl-1 2, eIF4E-4G inh -5, 14-3-3 Bad PPI -6, MCL1-BIM inh active, BCLXL inh confirm 150* and MCL1 BIM confirm 183*.
Screening COc1cc2c(cc1OC)CN(c1ccc(-c3ccccc3OC)nn1)CC2 returned Mcl1 Bid PPI -17, Mcl1 Noxa PPI -4, Bim-Mcl-1 0, eIF4E-4G inh -6, 14-3-3 Bad PPI 9, MCL1-BIM inh 65*, BCLXL inh confirm 22 and MCL1 BIM confirm 17.
For NCCN1C(=O)S/C(=C\c2ccc3c(c2)OCO3)C1=O the results were MCL1-BIM inh 5.
`Cc1ccc2c(c1)CCCN2CC(=O)N(C)c1c(N)n(Cc2ccccc2)c(=O)[nH]c1=O` gave MCL1-BIM inh 141*, BCLXL inh confirm 132* and MCL1 BIM confirm 147*.
`c1ccc(CC2CCN(C(c3cccs3)c3nnnn3C3CCCC3)CC2)cc1` (configuration not stated) gave Mcl1 Bid PPI -32, Mcl1 Noxa PPI 3, Bim-Mcl-1 2, eIF4E-4G inh 10, 14-3-3 Bad PPI -2 and MCL1-BIM inh 3.
For O=S(=O)(NCc1ccccc1)c1ccc(NC(=S)NCc2ccco2)cc1 the results were MCL1-BIM inh 3.
`O=C(NCCN1CCCC1=O)C1CCC(=O)N(CCc2cccc(F)c2)C1` (configuration not stated) gave MCL1-BIM inh 2.
Screening CCCNC(=O)c1onc(CSc2ccc(Cl)cc2)c1C(=O)NC(C)C returned MCL1-BIM inh 4.
`COC(=O)C(Cc1c[nH]c2ccccc12)NC(=O)c1cc(-c2ccc(OC)c(OC)c2)oc1C` (configuration not stated) gave Mcl1 Bid PPI -32, Mcl1 Noxa PPI 33, Bim-Mcl-1 -2, eIF4E-4G inh 2, 14-3-3 Bad PPI -22 and MCL1-BIM inh -6.
`Cc1c(C(=O)NNC(=S)Nc2ccc(S(N)(=O)=O)cc2)oc2ccccc12` gave MCL1-BIM inh 10.

Assay outcomes deposited in PubChem BioAssay by several laboratories.
